Source: PubChem BioAssay
Sampled rows, rich in hits. Any-hit rate of the full collection: about 5.2%.
Tau fibril FP: qHTS for Inhibitors of Tau Fibril Formation, Fluorescence Polarization | 0.39% of 280,000 active | K18 P301L tau heparin fibrillization, Alexa594 FP, 6 h | AID 1468, 2008 | Microtubule-associated protein tau (Homo sapiens), P10636 | Potency, µM (titrated, usually from 57.7 µM), usual class: inhibitors; note: nearly all actives have a fitted effect of over 55% in size
Target sequence (P10636 561-689 P618L limits assumed): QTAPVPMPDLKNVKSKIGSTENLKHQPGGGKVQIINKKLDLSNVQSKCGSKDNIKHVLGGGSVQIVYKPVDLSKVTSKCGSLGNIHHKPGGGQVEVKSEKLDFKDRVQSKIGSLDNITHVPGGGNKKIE
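Read-out: fluorescence polarization of Alexa 594-labeled tau (0.24 uM), 555 nm excitation, 632 nm emission. Mixtures held 15 uM unlabeled K18 P301L, compound and 20 uM heparin, pH 7 acetate buffer, incubated 6 hr at 37 C.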
Sfp inh: qHTS Assay for Inhibitors of Bacillus subtilis Sfp phosphopantetheinyl transferase (PPTase). 4'-phosphopantetheinyl transferase ffp (Bacillus subtilis), Q9F4F7. Biochemical Sfp PPTase activity, qHTS. Potency, µM, actives largely listed as inhibitors. 3.5% of 310,000 active;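 note: the enzyme is Sfp with the accession as filed and its product quenches rhodamine fluorescence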
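Step 1, compound plus 15 nM Sfp-PPTase, 15 min, room temperature. Step 2, add rhodamine-CoA (5 uM) and BHQ-2-YbbR (12.5 uM). Step 3, read 525/598 nm fluorescence at 0 and 30 min.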
FBPA coupling cs: qHTS Assay for Inhibitors of Fructose-1,6-bisphosphate Aldolase from Giardia Lamblia: Coupling assay counterscreen. activity change, negative = inhibition, % at 58.2 µM, hits read low. 0.67% of 290,000 active. coupling enzyme system counterscreen, AmpLite Red fluorescence. AID 2472, 2010; in the data active = activity change below about -30%
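Final compound at 57.5 uM, incubated 10 min at RT with coupling enzyme reagent (glyceraldehyde-3-phosphate), then 20 min with substrate and AmpLite Red detection. Fluorescence read at 525/598 nm; tests interference with the coupling assay, not aldolase inhibition.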
Tau fluor cs: Counterscreen qHTS for Inhibitors of Tau Fibril Formation, Fluorescence Polarization. 0.93% of 280,000 active. tau K18 P301L Alexa594 fluorescence, heparin fibrillization. Potency, µM (highest dose often 57.7 µM); note: nearly all actives have a fitted effect of over 55% in size
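Human K18 P301L tau (15 uM unlabeled plus 0.24 uM Alexa 594-labeled, final) in 100 mM sodium acetate pH 7 was mixed with compound and 20 uM heparin and incubated 6 hr at 37 C.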
Tau ThT inhib: qHTS for Inhibitors of Tau Fibril Formation, Thioflavin T Binding. 2.1% of 270,000 active. Potency, µM (doses to about 57.4 µM), usual class: inhibitors. recombinant tau K18 P301L (four-repeat tau fragment), heparin-induced fibrillization, ThT fluorescence; note: nearly all actives have a fitted effect of over 55% in size
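In this qHTS, human K18 P301L tau is incubated with compound and heparin for 6 hr at 37 C, and Thioflavin T fluorescence then reports fibril load.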
A number is an active result; n = inactive; u = inconclusive; x = not tested or not shown; ! = not confirmed by another sample; [ ] = remark or other dose. Unless noted, calls come from the whole dose curve; as a rule, active = well fitted curve in the direction sought with a large enough effect; inconclusive = small, poorly fitted or top-dose-only effect, or another doubt; inactive = no such curve, though single readings can be large; an effect the other way counts as inactive or inconclusive.

SMILES | Tau fibril FP | Sfp inh | FBPA coupling cs | Tau fluor cs | Tau ThT inhib
CSc1ccccc1NC(=O)CN(C)CC(=O)NCc1ccccc1 | n | n | n | n | n
O=C1c2cccc([N+](=O)[O-])c2C(=O)N1CCO | n | n | n | n | n
Cc1c(CN(C)C)c2c(n1Cc1ccccc1)C(=O)c1ccc(Br)cc1-2 | n | n | n | u | 15.8µM
Cc1ccc(C2=NN(CC(=O)NCCc3ccc(Cl)cc3)C(=O)CC2)cc1 | n | x | x | n | n
COC(=O)c1ccc(OCCCCN2CC(C)OC(C)C2)cc1 (stereo not drawn) | n | 56µM | n | n | n
COc1ccc(C[C@@H]2CN3C(=NC[C@@H]3C)N2C[C@H](C)NC(=O)CCC2CCCCC2)cc1 | n | 50.1µM | n | n | n
O=C(c1cnccn1)N1CCC2(CC1)CCN(c1ncccn1)CC2 | x | n | n | x | x
O=C(N/N=C/c1ccc(Cl)cc1)c1cc(-c2cccnc2)nc2ccccc12 | u | n | n | n | n
CC(=O)C(Sc1nc(N(C)C)nc(N(C)C)n1)C(=O)Nc1ccccc1 (stereo not drawn) | n | n | n | n | u
COc1ccc(N(C(=O)/C=C\C(=O)Nc2ccc(C)cc2)C(C(=O)NCc2ccco2)c2ccc(C)cc2)cc1 (stereo not drawn) | n | x | x | n | n
O=C(CCCOc1ccccc1)N1CCN(c2ccccc2)CC1 | n | n | n | n | u
CC(=O)Nc1nc(C)c(C(C)=O)s1 | n | n | n | n | n
Cn1c(=O)c([N+](=O)[O-])c(NCc2ccccc2Cl)c2ccccc21 | n | n | n | n | n
O=c1c(-c2cccs2)nc2cnc(N3CCNCC3)nc2n1Cc1cccs1 | x | 18µM | n | x | x
O=C(c1cc(C(F)(F)F)cc(C(F)(F)F)c1)N1CCC2(CC1)CN(c1ccccc1)C2 | x | n | n | x | x
COc1ccccc1NC(=O)c1cc2ccccc2o/c1=N\O | n | 50µM | n | n | u
O=C(O)[C@H]1CCCN1 | n | 44.7µM! | n | n | n
COC1=C(Nc2ccccc2)C(=O)c2ccccc2C1=O | u | n | -33 | u | 7.1µM
Cc1ccc(OCCCC(=O)Nc2sc3c(c2C(N)=O)CCCC3)cc1 | n | x | x | u | u
Cc1cccc(CN2CCN(CC(=O)Nc3c(C)cccc3C)S2(=O)=O)c1 | n | x | x | n | n
NCCS | u | 79µM! | n | u | 16µM
Cc1ccc(/C=C2/NC(=O)N(Cc3ccccc3)C2=O)o1 | u | u | n | n | 32µM
COc1cccc(C(=O)NCc2cn3cccc(C)c3n2)c1 | n | x | x | n | n
O=C(Nc1ccc2c(c1)nc1n2CCN(C2CCCCC2)C1)c1ccco1 | n | 79µM | n | n | u
Cc1ccc(NNC(=S)Nc2ccc(C(C)C)cc2)c(C)c1 | n | n | n | u | 14µM
SMILES | Tau fibril FP | Sfp inh | FBPA coupling cs | Tau fluor cs | Tau ThT inhib
O=C(O)CNC(=O)CC1S/C(=N/N=C/c2ccccc2O)NC1=O (stereo not drawn) | n | n | n | n | n
Cc1cccc2sc(N(Cc3cccnc3)C(=O)C3COc4ccccc4O3)nc12 (stereo not drawn) | n | x | x | n | n
CC(C)CN(CC(C)C)c1nnc(NC(=O)Nc2cccc(C(F)(F)F)c2)s1 | u | x | x | n | u
O=C1c2c(O)ccc(O)c2C(=O)c2c(NCCNCCO)ccc(NCCNCCO)c21 | u | n | n | 3.2µM[quencher] | 8.9µM
Cc1ccc(S(=O)(=O)c2c(N)n(-c3ccccc3)c3nc4ccccc4nc23)cc1 | n | n | n | n | n
O=S(=O)(Nc1ccccc1)c1cccc2nsnc12 | x | n | n | x | x
O=c1cnnc(Nc2ccc(Cl)c(C(F)(F)F)c2)[nH]1 | n | n | n | n | n
Cc1ccc(-n2c(N)c(C(=O)NCc3cccnc3)sc2=S)cc1 | n | 35µM | n | n | n
COc1ccc(Nc2c3c(nc4ccc(NC(=O)/C=C/c5cc(OC)c(OC)c(OC)c5)cc24)CCCC3)cc1OC | n | x | x | u | u
CCc1cccc(NC(=O)CSc2ncc3c(n2)-c2cc(Cl)ccc2N(C)S3(=O)=O)c1 | u | x | x | n | n
CCOC(=O)c1c(C)nc(C)c(C(=O)OCC)c1-c1ccccc1 | u | 45µM | n | n | n
COC(=O)c1cc(NC(=O)Nc2cccc(Cl)c2)ccc1Cl | 7.9µM | n | n | 7.9µM[quencher] | u
O=C(COc1cccc(C(F)(F)F)c1)N1CCN(c2ccc(O)cc2)CC1 | n | 28µM | n | n | u
Cc1cc(C)cc(NC(=O)Nc2ccc3c(c2)N(C)C(=O)CS3)c1 | u | n | n | 11µM[quencher] | n
Cc1ccc(CNc2ccc(-c3nc(C(C)C)no3)cc2[N+](=O)[O-])cc1 | n | x | x | n | n
COc1cccc(NC(=O)Nc2ccc3nc(N4CCN(C)CC4)cc(C)c3c2)c1 | u | x | x | 14µM[quencher] | u
CC(CNC(=O)Cc1ccc(NC(=O)N2CCSc3ncccc32)cc1)c1ccccc1 (stereo not drawn) | n | x | x | n | n
O=C(Cn1ncc2c3ccccc3n(Cc3cccc(Cl)c3)c2c1=O)Nc1ccc(F)cc1F | n | x | x | n | n
COc1ccc(-c2ccc(-c3noc(C(C)C)n3)c(OC)n2)cc1 | n | 56µM | n | n | u
CC(C)Oc1ccc(CNC(=O)CN2C(=O)c3cccnc3Oc3ccc(Cl)cc32)cc1 | n | x | x | n | n
C=CCn1c(-c2ccccc2)n[nH]c1=S | n | 5µM | n | n | n
CCOC(=O)c1c(Nc2ccccc2)sc(/C=C2\C=Nc3ccccc32)c1O | n | n | n | u | n
Cc1ccc(N(Cc2cccs2)C(=O)c2ccc(OC(C)C)cc2)cc1 | n | x | x | n | n
COc1cc(NC(=O)CCc2c(C)nc3c(-c4ccc(F)cc4)c(C)nn3c2C)cc(OC)c1OC | n | x | x | u | u
CCCS(=O)(=O)N1CCN(C2Cc3ccccc3C2)CC1 | n | 89µM | n | n | x
COc1ccc2c(c1)SCCC2=O | n | n | n | n | n
Cc1cc(C)c(C(=O)COc2cccnc2[N+](=O)[O-])cc1C | u | 56µM | n | u | 14µM
CC1(C#CC[N+]2(C)CCCCC2)CCC2C(O1)c1ccccc1OC2(C)C (stereo not drawn) | n | 56µM | n | n | n
O=C(Nc1cccc(N=Cc2cc(Br)cc(Br)c2O)c1)c1ccco1 | u | n | n | n | 14µM
